The results in this text go back to PubChem BioAssay (Tox21).

SMILES strings stand for the structures. “And” between values parts separate entries of the source, which are not always exact repeats. Identical values can stand only once. Results filed as inconclusive are left out. More than one record can exist for a structure, and the calls need not agree. The source made the active and inactive calls. The call rests on the fitted dose curve; in most records, active means well fitted curve in the direction sought with a large enough effect in the repeat runs; inconclusive means weak or mixed curves; inactive means no such curve, though single readings can be large; an effect the other way counts as inactive or inconclusive.

The target in experiment [1] is Cytochrome P450 2C19 (Homo sapiens) (UniProt P33261). Description: Cytochrome P450 Family 2 Subfamily C Member 19 (CYP2C19) small molecule antagonists: luciferase reporter qHTS assay (AID 1671197). Further: nearly all actives have a fitted effect of over 65% in size. Further: potency means the concentration at half of the fitted maximal effect. The following applies: P450-Glo CYP2C19 enzyme, luciferin luminescence, 1 h; series mostly up to 115 µM. The procedure, abridged:
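P450-Glo CYP2C19 screening system; proluciferin substrate; DMSO compound stocks; 10 min RT preincubation; NADPH regeneration, 1 h at 37C; luciferin detection reagent, 20 min RT; luminescence as RLU.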
(A reporter such as luciferase makes a cellular process visible.)

In experiment [2] the target is Cytochrome P450 2C9 (Homo sapiens) (UniProt P11712). Nature of the experiment: Cytochrome P450 Family 2 Subfamily C Member 9 (CYP2C9) small molecule antagonists: luciferase reporter qHTS assay (AID 1671198). Further: nearly all actives have a fitted effect of over 50% in size. Further: potency means the concentration at half of the fitted maximal effect. The following applies: P450-Glo CYP2C9 enzyme assay, luciferin luminescence; series mostly up to 115 µM. The procedure, abridged:
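Enzyme-substrate mix preincubated with compound 10 min at room temperature; reaction started with NADPH regeneration solution, 1 h 37C. Luminescent luciferin product read after 20 min detection reagent.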

Experiment [3] concerns the target Voltage-gated inwardly rectifying potassium channel KCNH2 (Homo sapiens) (UniProt Q12809). Nature of the experiment: Human Ether-a-go-go-Related Gene (hERG) channel small molecule antagonists: fluorescence cell-based qHTS assay (AID 1671200). Further: nearly all actives have a fitted effect of over 50% in size. Further: potency means the concentration at half of the fitted maximal effect. The following applies: hERG-U2OS cells, FluxOR thallium flux fluorescence; series mostly up to 76.8 µM. In short, it runs like this: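 U2OS cells expressing the channel were plated at 1000 cells/well, incubated overnight at 37 C, then loaded with FluxOR II thallium-sensitive dye for 1 h at room temperature in the dark, with a further 10 min at room temperature before stimulation.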
For orientation: The hERG channel carries a current that helps repolarise heart muscle cells.

In experiment [4] the target is Cytochrome P450 3A4 (Homo sapiens) (UniProt P08684). Nature of the experiment: Cytochrome P450 Family 3 Subfamily A Member 4 (CYP3A4) small molecule antagonists: luciferase reporter qHTS assay (AID 1671201). Further: nearly all actives have a fitted effect of over 50% in size. Further: potency means the concentration at half of the fitted maximal effect. The following applies: P450-Glo CYP3A4 enzyme, luciferin luminescence, 1 h; series mostly up to 115 µM. The procedure, abridged:
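P450-Glo CYP3A4 system with proluciferin substrate; compounds preincubated 10 min RT with enzyme-substrate mix, then NADPH regeneration added for 1 h RT. Detection reagent 20 min, luminescence read as relative luminescence units.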

The target of experiment [5] is Cytochrome P450 1A2 (Homo sapiens) (UniProt P05177). Description: Cytochrome P450 Family 1 Subfamily A Member 2 (CYP1A2) small molecule antagonists: luciferase reporter qHTS assay (AID 1671199). Further: nearly all actives have a fitted effect of over 50% in size. The following applies: P450-Glo CYP1A2 enzyme, luciferin luminescence, 1 h; series mostly up to 115 µM. In short, it runs like this:
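Enzymatic CYP1A2 assay, human, luminescent: 10 min compound–enzyme–substrate preincubation, 1 h NADPH-dependent turnover, 20 min detection step, room temperature throughout. Reduced light indicates lower CYP1A2 activity.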

Sequence of Cytochrome P450 3A4 (Homo sapiens) (P08684 whole entry, looked up): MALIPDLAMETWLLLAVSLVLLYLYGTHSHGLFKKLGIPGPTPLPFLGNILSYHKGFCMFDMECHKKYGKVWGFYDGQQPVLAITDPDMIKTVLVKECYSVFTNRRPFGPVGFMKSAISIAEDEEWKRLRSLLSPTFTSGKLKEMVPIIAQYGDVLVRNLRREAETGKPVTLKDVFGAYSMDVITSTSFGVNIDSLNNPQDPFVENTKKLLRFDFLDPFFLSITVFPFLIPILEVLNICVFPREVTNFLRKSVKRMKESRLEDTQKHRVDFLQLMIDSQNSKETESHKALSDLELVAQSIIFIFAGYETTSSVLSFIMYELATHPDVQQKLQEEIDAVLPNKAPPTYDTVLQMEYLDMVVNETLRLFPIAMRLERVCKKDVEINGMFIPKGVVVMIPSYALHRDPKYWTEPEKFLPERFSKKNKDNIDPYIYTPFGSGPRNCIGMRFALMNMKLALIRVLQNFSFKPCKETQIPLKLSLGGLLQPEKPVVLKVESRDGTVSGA
Sequence of Cytochrome P450 2C9 (Homo sapiens) (P11712 whole entry, looked up): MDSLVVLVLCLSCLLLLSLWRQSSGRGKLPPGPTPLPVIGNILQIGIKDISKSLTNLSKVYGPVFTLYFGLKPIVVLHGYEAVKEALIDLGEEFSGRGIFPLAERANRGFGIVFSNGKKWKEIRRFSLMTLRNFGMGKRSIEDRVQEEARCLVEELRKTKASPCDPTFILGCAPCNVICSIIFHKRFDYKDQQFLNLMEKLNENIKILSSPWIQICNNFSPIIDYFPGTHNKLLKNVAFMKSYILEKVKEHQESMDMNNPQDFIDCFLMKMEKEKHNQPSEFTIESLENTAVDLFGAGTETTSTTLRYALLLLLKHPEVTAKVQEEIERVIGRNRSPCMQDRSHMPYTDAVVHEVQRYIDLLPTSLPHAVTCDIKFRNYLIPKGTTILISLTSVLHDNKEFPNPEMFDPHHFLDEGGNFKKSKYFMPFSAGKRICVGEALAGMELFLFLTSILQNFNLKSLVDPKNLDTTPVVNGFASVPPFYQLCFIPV
Sequence of Cytochrome P450 2C19 (Homo sapiens) (P33261 whole entry, looked up): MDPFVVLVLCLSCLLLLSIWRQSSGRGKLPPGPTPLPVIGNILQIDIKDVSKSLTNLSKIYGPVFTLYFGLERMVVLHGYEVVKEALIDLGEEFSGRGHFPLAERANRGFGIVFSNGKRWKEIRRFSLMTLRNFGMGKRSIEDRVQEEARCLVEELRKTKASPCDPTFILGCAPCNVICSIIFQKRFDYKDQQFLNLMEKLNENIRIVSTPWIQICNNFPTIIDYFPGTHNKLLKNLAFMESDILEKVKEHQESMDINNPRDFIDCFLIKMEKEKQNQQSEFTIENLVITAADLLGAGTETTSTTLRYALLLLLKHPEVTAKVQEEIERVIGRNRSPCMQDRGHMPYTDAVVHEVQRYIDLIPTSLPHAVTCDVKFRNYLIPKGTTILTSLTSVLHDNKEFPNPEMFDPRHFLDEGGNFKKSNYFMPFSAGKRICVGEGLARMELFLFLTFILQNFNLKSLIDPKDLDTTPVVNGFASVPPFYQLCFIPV
Sequence of Voltage-gated inwardly rectifying potassium channel KCNH2 (Homo sapiens) (Q12809 whole entry, looked up): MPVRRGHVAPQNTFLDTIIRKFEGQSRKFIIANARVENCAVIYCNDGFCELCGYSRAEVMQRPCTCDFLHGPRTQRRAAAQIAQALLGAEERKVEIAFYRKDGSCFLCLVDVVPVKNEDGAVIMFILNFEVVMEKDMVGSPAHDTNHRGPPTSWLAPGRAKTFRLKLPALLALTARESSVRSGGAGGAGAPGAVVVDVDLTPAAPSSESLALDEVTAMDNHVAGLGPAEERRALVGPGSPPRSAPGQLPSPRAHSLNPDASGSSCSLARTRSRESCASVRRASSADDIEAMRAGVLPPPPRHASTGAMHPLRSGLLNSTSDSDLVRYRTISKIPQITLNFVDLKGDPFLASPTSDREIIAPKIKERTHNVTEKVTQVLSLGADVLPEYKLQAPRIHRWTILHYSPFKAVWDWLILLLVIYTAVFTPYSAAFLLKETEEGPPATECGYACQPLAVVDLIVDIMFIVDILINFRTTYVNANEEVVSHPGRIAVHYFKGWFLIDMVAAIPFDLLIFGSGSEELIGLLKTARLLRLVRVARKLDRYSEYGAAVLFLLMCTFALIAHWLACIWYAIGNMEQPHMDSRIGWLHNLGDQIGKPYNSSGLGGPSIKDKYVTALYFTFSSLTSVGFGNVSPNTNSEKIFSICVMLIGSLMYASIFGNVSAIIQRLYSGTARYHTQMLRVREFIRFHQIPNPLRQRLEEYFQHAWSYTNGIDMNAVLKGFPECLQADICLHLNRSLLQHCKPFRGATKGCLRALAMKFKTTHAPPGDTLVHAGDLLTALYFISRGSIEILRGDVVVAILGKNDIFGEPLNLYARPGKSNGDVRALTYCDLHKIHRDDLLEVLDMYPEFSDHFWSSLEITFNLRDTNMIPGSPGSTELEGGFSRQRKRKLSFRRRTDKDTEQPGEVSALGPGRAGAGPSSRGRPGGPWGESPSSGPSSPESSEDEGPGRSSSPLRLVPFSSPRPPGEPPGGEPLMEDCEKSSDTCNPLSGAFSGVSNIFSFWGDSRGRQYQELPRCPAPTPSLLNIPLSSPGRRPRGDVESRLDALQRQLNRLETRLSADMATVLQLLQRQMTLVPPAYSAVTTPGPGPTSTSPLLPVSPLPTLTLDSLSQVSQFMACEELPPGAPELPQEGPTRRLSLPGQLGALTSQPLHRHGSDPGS
Sequence of Cytochrome P450 1A2 (Homo sapiens) (P05177 whole entry, looked up): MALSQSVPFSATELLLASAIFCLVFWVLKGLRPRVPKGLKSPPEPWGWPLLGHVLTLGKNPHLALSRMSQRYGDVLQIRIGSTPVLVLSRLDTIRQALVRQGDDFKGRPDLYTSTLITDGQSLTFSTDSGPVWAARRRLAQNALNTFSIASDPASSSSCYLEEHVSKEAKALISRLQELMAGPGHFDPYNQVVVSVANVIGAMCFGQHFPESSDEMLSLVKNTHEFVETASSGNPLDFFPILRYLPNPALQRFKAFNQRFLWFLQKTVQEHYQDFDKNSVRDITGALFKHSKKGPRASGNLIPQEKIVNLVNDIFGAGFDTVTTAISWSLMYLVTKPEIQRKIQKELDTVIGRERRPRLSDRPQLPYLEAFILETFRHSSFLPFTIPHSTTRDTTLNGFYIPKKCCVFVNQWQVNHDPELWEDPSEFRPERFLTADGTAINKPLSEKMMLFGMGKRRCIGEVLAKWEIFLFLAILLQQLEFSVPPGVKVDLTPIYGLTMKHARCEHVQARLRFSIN

Consider `CCCCC/C=C\C/C=C\CCCCCCCC(=O)O`, for which the Potency in experiment [1] was 22.1 µM (active) and inactive; in experiment [2] it was 35 µM (active) and 31.7 µM (active); in experiment [4] it was 39.9 µM (active). The Potency entry in experiment [3] was “inactive”.
As for `c1ccc(C(O[C@@H]2CCCN(CCc3ccc4c(c3)OCO4)C2)c2ccccc2)cc1`, the Potency in experiment [1] was 35.6 µM (active); in experiment [2], 17.8 µM (active); in experiment [3] it was 0.977 µM (active).
The corresponding values for `Cc1ccc(O)c(O)c1` are “inactive”, “inactive” and “inactive”.
Turning to `C=CC(C)(CCC=C(C)C)OC=O` (stereo not drawn), the values for the Potency in experiment [1], in experiment [2] and in experiment [4] were 20 µM (active), 35.6 µM (active) and 31.7 µM (active), respectively. For the same compound, the Potency entry in experiment [3] was “inactive”.
In the case of `CCCCCCC1CCCC(=O)O1` (stereo not drawn), the Potency entry in experiment [1], in experiment [3] and in experiment [4] was “inactive” each time. In addition, in experiment [2], the Potency is 25.2 µM (active).
Regarding `O=[N+]([O-])c1ccc(O)cc1C(F)(F)F`, the Potency entry in experiment [1] and in experiment [3] was “inactive” in each case. Moreover, the Potency in experiment [2] was 22.4 µM (active).
As to `CCC(C)(CCC(C)C)C(=O)[O][Sn]([CH3])([CH3])[O]C(=O)C(C)(CC)CCC(C)C` (stereo not drawn), the results for the Potency in experiment [1] and in experiment [2] were 56.4 µM (active) and 25.2 µM (active), respectively. Moreover, the Potency result in experiment [3] and in experiment [4] was “inactive” throughout.
With `O=C(O)[C@H](O)[C@@H](O)[C@H](O[C@@H]1O[C@H](CO)[C@H](O)[C@H](O)[C@H]1O)[C@H](O)CO`, the Potency entry in experiment [1], in experiment [2] and in experiment [3] was “inactive” each time.
For the compound `COC(C)=O`, the Potency result in experiment [1], in experiment [2], in experiment [3] and in experiment [4] was “inactive” each time.
In the case of `O=c1c(O)c(-c2ccc(O)cc2O)oc2cc(O)cc(O)c12`, the Potency result in experiment [1], in experiment [3] and in experiment [4] was “inactive” in each case. Moreover, in experiment [2], the Potency was 21.1 µM (active).
On to `CCCCC(CC)CN1CN(CC(CC)CCCC)CC(C)(N)C1` (stereo not drawn), for which the Potency entry in experiment [1] and in experiment [2] was “inactive” each time. Further, the Potency in experiment [3] is 2.68 µM (active).
Consider `Cc1c(C)c2c(c(C)c1OC(=O)c1cccnc1)CC[C@@](C)(CCC[C@H](C)CCC[C@H](C)CCCC(C)C)O2`, for which the Potency result in experiment [1], in experiment [2], in experiment [3] and in experiment [4] was “inactive” each time.
As to `CCc1ccc(Br)cc1`, the Potency entry in experiment [1], in experiment [2], in experiment [3] and in experiment [4] was “inactive” in each case.
In the case of `CCCCCCOC(=O)C(C)CC` (stereo not drawn), the Potency result in experiment [1], in experiment [2], in experiment [3] and in experiment [4] was “inactive” in each case.
Turning to `Nc1ccc(NCCO)c([N+](=O)[O-])c1`, the Potency in experiment [1] was 79.6 µM (active); in experiment [2] it was 35.6 µM (active); in experiment [4] it was 25.2 µM (active). For the same compound, the Potency result in experiment [3] was “inactive”.
Take `O=C(c1ccc(O)c(O)c1)c1ccc(O)cc1O`: the Potency in experiment [1] is 17.8 µM (active). The Potency result in experiment [2] and in experiment [3] was “inactive” in each case.
On to `O=C(O)c1cc(=O)c2ccccc2o1`, for which the Potency result in experiment [1], in experiment [2], in experiment [3] and in experiment [4] was “inactive” throughout.
As to `CCOc1ccc2ccccc2c1C(=O)N[C@@H]1C(=O)N2[C@@H]1SC(C)(C)[C@@H]2C(=O)O`, the Potency entry in experiment [1], in experiment [2], in experiment [3] and in experiment [4] was “inactive” throughout.
On to `OC1CCCc2ccccc21` (stereo not drawn), for which the Potency entry in experiment [1], in experiment [2] and in experiment [3] was “inactive” in each case.
For `Cc1cccc2cccnc12`, the Potency in experiment [1] is 70.5 µM (active). For the same compound, the Potency result in experiment [2], in experiment [3] and in experiment [4] was “inactive” each time.
As for `O=C(O)c1cccc(C(F)(F)F)c1`, the Potency result in experiment [1], in experiment [3] and in experiment [4] was “inactive” in each case. Besides, the Potency in experiment [2] was 79.6 µM (active).
Regarding `C[Si](Cl)(c1ccccc1)c1ccccc1`, the Potency in experiment [1] was 1.95 µM (active); in experiment [2] it was 4.37 µM (active). The Potency entry in experiment [3] was “inactive”.
For `CC(C)OC(=O)C(O)(CC(=O)O)CC(=O)O`, in that order: 35.6 µM (active), 35.6 µM (active) and “inactive”.
For the compound `CCCCCC/C=C\CCCCCCCC(=O)O`, the Potency in experiment [1] is 50.2 µM (active); in experiment [2], 71 µM (active). Also, the Potency result in experiment [3] was “inactive”.
As to `CC1=CCC(=C(C)C)CC1`, the Potency in experiment [1] was 79.6 µM (active); in experiment [2] it was 39.9 µM (active); in experiment [4], 20 µM (active). Further, the Potency result in experiment [3] was “inactive”.
`CC(C)(C)C1CCC(=O)CC1`: in experiment [1], the Potency is 7.96 µM (active). The Potency result in experiment [2], in experiment [3] and in experiment [4] was “inactive” each time.
In the case of `Cc1ccc(O)c(N)c1`, the Potency in experiment [1] was 35.6 µM (active); in experiment [2], 15.9 µM (active); in experiment [4] it was 15.9 µM (active). Besides, the Potency result in experiment [3] was “inactive”.
In the case of `C=CC(=O)OCCOC(=O)C=C`, the Potency result in experiment [1], in experiment [2], in experiment [3] and in experiment [4] was “inactive” throughout.
For `OC[C@@H](O)[C@@H](O)CO`, the Potency result in experiment [1], in experiment [2], in experiment [3] and in experiment [4] was “inactive” throughout.
`OC[C@H]1O[C@H](O[C@H]2O[C@H](CO)[C@@H](O)[C@H](O)[C@H]2O)[C@H](O)[C@@H](O)[C@@H]1O`: the Potency result in experiment [1], in experiment [2] and in experiment [3] was “inactive” throughout.
Consider `O=S(=O)(O)c1ccc(Nc2nc(Nc3ccc(/C=C/c4ccc(Nc5nc(Nc6ccc(S(=O)(=O)O)cc6)nc(N(CCO)CCO)n5)cc4S(=O)(=O)O)c(S(=O)(=O)O)c3)nc(N(CCO)CCO)n2)cc1`, for which the Potency entry in experiment [1], in experiment [2], in experiment [3] and in experiment [4] was “inactive” throughout.
For the compound `C=C(C)C(=O)OCCCCCCCCCC`, the Potency in experiment [1] was 56.8 µM (active). For the same compound, the Potency entry in experiment [5] and in experiment [3] was “inactive” throughout.
Take `Cc1cc(C(C)(C)C)cc(C)c1CC1=NCCN1`: the Potency result in experiment [1], in experiment [2] and in experiment [4] was “inactive” throughout.
`O=S(=O)(O)c1ccccc1/C=C/c1ccc(-c2ccc(/C=C/c3ccccc3S(=O)(=O)O)cc2)cc1`: the Potency entry in experiment [1], in experiment [5], in experiment [3] and in experiment [4] was “inactive” throughout.
